Data taken from PubChem BioAssay AID2314 (National Center for Advancing Translational Sciences (NCATS), 2010).
Out of some 300,000 compounds screened, about 37,000 (12%) were called active. The sample as a whole holds a higher share of actives than the screen did. Values without a mark were called inactive. No stated cut-off is given here; in the data, active means max response mostly above about 13% (no sharp cut-off); inactive means mostly below about 14%.

Experiment: Cycloheximide Counterscreen for Small Molecule Inhibitors of Shiga Toxin; further: read at 38.3 µM for the half of the compounds with a filed dose; 0% is about no effect
Settings: cell reporter, cycloheximide protein synthesis inhibition counterscreen; hits give high values

Row | SMILES | max response
1 | c1ccc(-c2nc(NCc3ccco3)c3ccccc3n2)cc1 | 16.8% (active)
2 | COc1ccc(NC(=O)CCC(=O)Nc2nnc(C3CCCCC3)s2)cc1 | -3.75%
3 | CC1(C)C2CCC1(C)C(OC(=O)c1ccc(O)cc1)C2 (stereo not given) | -2.8%
4 | O=C(Cn1ncc2c3ccccc3n(Cc3ccccc3)c2c1=O)NCCCN1CCOCC1 | 6.16%
5 | O=C(OCc1ccc([N+](=O)[O-])cc1)c1ccccn1 | -3.03%
6 | Cc1cc(/C=C2/SC(=O)N(CC(=O)OC(C)C)C2=O)c(C)n1C | 44% (active)
7 | COc1cc(C2C(C(=O)c3ccco3)=C(O)C(=O)N2c2cc(C)on2)ccc1OCc1ccccc1 (stereo not given) | -4.25%
8 | Cc1ccc(N2C(=O)C3CC3C2=O)cc1 (stereo not given) | -6.06%
9 | O=c1c2ccccc2nnn1CSc1nnnn1-c1ccccc1 | 67.5% (active)
10 | COCCN(C(=S)Nc1cccc(Cl)c1C)C(C)c1ccco1 (stereo not given) | 5.55%
11 | O=C(Nc1ccc(Cl)cc1)C1c2cccc[n+]2CC(=O)N1Cc1ccc2c(c1)OCO2 (stereo not given) | 17.1%
12 | COC(=O)c1ccc(NCC(=O)N2CCCCCC2)cc1 | 19.4% (active)
13 | CC12CCC(C(=O)N(c3cccc(Cl)c3)C1=O)C2(C)C (stereo not given) | -2.01%
14 | CCN(CC)C(=O)CN(c1cccc(OC)c1)S(=O)(=O)c1ccc(C)cc1 | 1.38%
15 | CC(=O)NS(=O)(=O)c1ccc(N/C(N)=N/c2nc(C)cc(C)n2)cc1 | -0.472%
16 | COc1ccc(-c2c(NC(=O)c3ccco3)oc3ccc(Cl)cc3c2=O)cc1 | 1.49%
17 | Cc1ccc(-c2nnc(CN3CCN(C)CC3)o2)cc1 | 11.1%
18 | COc1ccc(N(CC(=O)Nc2cc(OC)ccc2OC)S(=O)(=O)c2c(C)noc2C)cc1 | -6.58%
19 | N#CC1=C(N)Oc2c(c(=O)oc3ccccc23)C1c1ccccc1OC(=O)c1cccs1 (stereo not given) | 1.47%
20 | Cc1ccc(-c2cc(C(=O)Nc3nn[nH]n3)c3ccccc3n2)c(C)c1 | -3.28%

Row | SMILES | max response
21 | Cc1cc(SCC(=O)c2ccccc2)nc(SCC(=O)c2ccccc2)n1 | 6.74%
22 | Cc1ccc(SCC(=O)c2sc(-c3ccccc3)nc2C)cc1 | -0.538%
23 | CC1CCCN(CCOCCOc2ccccc2-c2ccccc2)C1 (stereo not given) | -1.97%
24 | Cn1c(CCNS(=O)(=O)c2ccc(F)cc2)nnc1SCc1cccnc1 | -3.41%
25 | CC(C)(C)C1CCC(OC(=O)CCC(=O)Nc2ccccc2)CC1 (stereo not given) | 4.12%
26 | COc1ccc(CCN2C(=O)N(c3ccc(OC)cc3)C(=O)C2CC(=O)Nc2ccc(OC)cc2)cc1 (stereo not given) | 1.2%
27 | CCOC(=O)c1ccc(COC(=O)c2cc(=O)[nH]c3ccccc23)o1 | -2.02%
28 | O=C(NCCC1=CCCCC1)C1CCN(Cc2cnn(-c3ccccc3)c2-n2cccc2)CC1 | 18.2%
29 | COc1ccc(C(=O)NC2CC2)cc1OC1CCN(Cc2cnn(C)c2)CC1 | -0.356%
30 | CCOc1ccc(NC(=O)c2ccccc2NS(C)(=O)=O)cc1 | 15.1% (active)
31 | CC(=O)c1ccc(N2CCN(C(=O)CCc3ccccc3)CC2)cc1 | 3.1%
32 | COC(=O)c1cc(OC)c(OC)cc1NC(=O)CSc1ccc(C)cc1 | -2.51%
33 | COc1ccc(OC)c(S(=O)(=O)N(C)CC(=O)N2CCN(c3ccccc3)CC2)c1 | 6.23%
34 | Cc1cc(C)n(CCC(=O)N2CCN(S(=O)(=O)c3ccc(C)c(C)c3)CC2)n1 | -4.77%
35 | CCOc1ccc(C2/C(=C(/O)c3ccc4c(c3)CC(C)O4)C(=O)C(=O)N2CCCn2ccnc2)cc1 (stereo not given) | 0.806%
36 | Cc1ccc(-c2c3c(=O)n(C)c(=O)n(C)c3cn2-c2ccccc2O)cc1 | 21.5% (active)
37 | CCOC(=O)N1CCC(N2Cc3cccc(C(=O)Nc4c(C)cccc4CC)c3C2=O)CC1 | -3.86%
38 | Cc1cc(CN(C)C(=O)c2cc(COc3ccc(C)c(C)c3)on2)n[nH]1 | 46% (active)
39 | Cc1ccc(Cc2cnc(NC(=O)/C(C#N)=C/c3ccc(-c4cccc([N+](=O)[O-])c4)o3)s2)cc1 | -0.479%
40 | C=CCOc1cccc(C2NC(=O)c3ccccc3O2)c1 (stereo not given) | 11.8%

Row | SMILES | max response
41 | CC(=O)N1CCOc2ccc(S(=O)(=O)N3CCC(C(=O)Nc4ccccc4F)CC3)cc21 | -0.955%
42 | CCOc1ccc(NC(=O)N(CCC(C)C)C(C)c2ccco2)cc1 (stereo not given) | 8.57%
43 | Cc1ccc(NC(=S)NC(=O)/C=C/c2ccc(Cl)cc2)cc1 | 8.42%
44 | CCOc1ccc(/C(O)=C2\C(=O)C(=O)N(c3ccc(OC)cc3)C2c2ccccc2[N+](=O)[O-])cc1 (stereo not given) | 45.2% (active)
45 | C=CCn1c(C23CC4CC(CC(C4)C2)C3)n[nH]c1=S | -2.9%
46 | COC(=O)Cc1ccc(Oc2ncc(C(F)(F)F)cc2Cl)cc1 | 10.3%
47 | Cc1cc(C)c2c(-c3ccc(F)cc3)c(C#N)c(=O)n(C)c2n1 | -4.22%
48 | COc1ccc(CN(C)C(=S)Nc2ccc(Cl)cc2Cl)cc1 | -0.677%
49 | O=C(CSc1ccc(-c2ccco2)nn1)Nc1cccc(F)c1 | 26% (active)
50 | CC(=O)Nc1ccc(S(=O)(=O)N2CCC(C(=O)N[C@@H](Cc3ccccc3)C(=O)O)CC2)cc1 | 10.8%
51 | CCc1ccc(-c2nn(-c3ccccc3)cc2CSC(=N)N)cc1 | -12.4%
52 | Cc1nn(CC(=O)Nc2nc3ccccc3s2)c(C)c1[N+](=O)[O-] | 16.7%
53 | CCN1CCN(c2sc(S(C)(=O)=O)nc2S(=O)(=O)c2ccc(Cl)cc2)CC1 | 13.5%
54 | COc1ccc(C2CC(O)(c3ccccc3)Oc3cc(C)cc(C)c32)cc1 (stereo not given) | 15.7%
55 | Cc1ccc(Cl)cc1NC(=O)c1ccccn1 | 19.9% (active)
56 | Cc1ccc2nc(S(=O)(=O)O)[nH]c2c1 | -7.91%
57 | Cc1ccc(CNC(=O)C(=O)c2cn(CC(=O)N3CCCC3)c3ccccc23)cc1 | 20.3% (active)
58 | O=[N+]([O-])c1cc([N+](=O)[O-])c(Oc2cc(F)cc(F)c2F)cc1NN1CCCCC1 | 0.495%
59 | CC(=O)NC(Cc1ccc(F)c(F)c1)C(=O)NC1CCN(c2nnnn2-c2ccccc2)CC1 (stereo not given) | -1.76%
60 | CCOc1ccc(/C=N/NC(=O)C(C)Sc2ccccn2)cc1OCC (stereo not given) | -2.71%
